# Rows were chosen to be rich in hits. Some 10% of all compounds tested hit in one or more screens of this group.
# PNC inhibitor = High Content Assay for Compounds that inhibit the Assembly of the Perinucleolar Compartment | PC3M PTB-GFP, PNC prevalence imaging, 16 h; stronger effect = lower value | activity change (PNC), negative = inhibition, % at 10 µM | 3.1% of 140,000 active | AID 2417, 2010;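 active = readout at or below -70, meaning at least 70% loss of cells showing the perinucleolar compartment, a nuclear body marking cancer cells; inconclusive = readout between -30 and a set limit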;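 note: plate controls were DMSO wells for no effect and camptothecin positive control wells for full effect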
#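 Compounds are pinned in duplicate onto adhered PC3M cells stably expressing GFP-tagged PTB and incubated 16 h at 37 C. Cells are then fixed, nuclei stained with Hoechst, and PNC-positive cells counted.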
# GLA inh pH 4.5 = qHTS Assay for Inhibitors of Human alpha-Galactosidase at pH 4.5; Alpha-galactosidase A (Homo sapiens), P06280; purified enzyme, 4-MU-alpha-Gal fluorescence, pH 4.5; activity change, negative = inhibition, % at 105 µM; 230,000 tested, under 10 active; AID 1467, 2008;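 note: 0% = full activity with enzyme and -100% = basal without enzyme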
# GLA spleen mod = qHTS Assay for Inhibitors and Activators of Human alpha-Galactosidase From Spleen Homogenate. Potency, µM (highest dose often 80 µM), for inactives: at the top dose activity change, negative = inhibition, actives largely listed as inhibitors. Alpha-galactosidase A (Homo sapiens), P06280. 0.008% of 240,000 active. AID 2107, 2009. human spleen homogenate, 4MU-alpha-Gal fluorescence, 40 min;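 note: potency is the fitted concentration of half-maximal effect; 0% = enzyme with vehicle and -100% = no enzyme basal signal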
#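 Human spleen homogenate (1 ug) as enzyme source, 4-methylumbelliferyl-alpha-D-galactopyranoside 1 mM final, citrate/phosphate pH 5.0 with 0.01% Tween-20. Compounds 40 min at 37C, NaOH/glycine stop; fluorescence Ex 365/Em 440, Hill-fit AC50.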
# HPGD inh = qHTS Assay for Inhibitors of HPGD (15-Hydroxyprostaglandin Dehydrogenase); 15-hydroxyprostaglandin dehydrogenase [NAD(+)] (Homo sapiens), P15428; Potency, µM, without a hit: at the highest dose activity change, negative = inhibition, most hits filed as inhibitors; purified HPGD, NADH fluorescence kinetic, PGE2 substrate; 4.3% of 150,000 active; active = well fitted inhibition curve with a large enough effect, not every such curve was filed as active; inconclusive = small, poorly fitted or top-dose-only effect, or another doubt; inactive = no such curve, though single readings can be large or run the other way; note: potency is the fitted concentration of half-maximal effect
#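 NADH formation kinetics: reaction with 30 uM PGE2 and 1 mM NAD+ (final), 20 nM enzyme, Tris-HCl pH 8 with Tween 20, after 15 min compound preincubation at room temperature. Fluorescence change, last versus first of five reads.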
# ALDH1A1 inh = qHTS Assay for Inhibitors of Aldehyde Dehydrogenase 1 (ALDH1A1) | Purified ALDH1A1, NADH fluorescence, propionaldehyde substrate | Potency, µM (top dose mostly 75.3 µM), for the others: at the highest dose activity, negative = inhibition, hits mostly inhibitors | 7.3% of 220,000 active | AID 1030, 2008; active = well fitted inhibition curve with a large enough effect, not every such curve was filed as active; inconclusive = small, poorly fitted or top-dose-only effect, or another doubt; inactive = no such curve, though single readings can be large or run the other way;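 note: potency is the fitted concentration of half-maximal effect; plate controls were no enzyme wells and a reference inhibitor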
# 12-hLO inh = qHTS Assay for Inhibitors of 12-hLO (12-human lipoxygenase); 0.12% of 150,000 active; purified 12-hLO, xylenol orange hydroperoxide absorbance; Polyunsaturated fatty acid lipoxygenase ALOX12 (Homo sapiens), P18054; AID 1452, 2008; Potency, µM (series often up to 57.1 µM), without a hit: top-dose activity change, negative = inhibition, most hits filed as inhibitors; note: potency is the fitted concentration of half-maximal effect; nearly all actives have a fitted effect of over 55% in size
# Target sequence (P18054 whole entry, looked up): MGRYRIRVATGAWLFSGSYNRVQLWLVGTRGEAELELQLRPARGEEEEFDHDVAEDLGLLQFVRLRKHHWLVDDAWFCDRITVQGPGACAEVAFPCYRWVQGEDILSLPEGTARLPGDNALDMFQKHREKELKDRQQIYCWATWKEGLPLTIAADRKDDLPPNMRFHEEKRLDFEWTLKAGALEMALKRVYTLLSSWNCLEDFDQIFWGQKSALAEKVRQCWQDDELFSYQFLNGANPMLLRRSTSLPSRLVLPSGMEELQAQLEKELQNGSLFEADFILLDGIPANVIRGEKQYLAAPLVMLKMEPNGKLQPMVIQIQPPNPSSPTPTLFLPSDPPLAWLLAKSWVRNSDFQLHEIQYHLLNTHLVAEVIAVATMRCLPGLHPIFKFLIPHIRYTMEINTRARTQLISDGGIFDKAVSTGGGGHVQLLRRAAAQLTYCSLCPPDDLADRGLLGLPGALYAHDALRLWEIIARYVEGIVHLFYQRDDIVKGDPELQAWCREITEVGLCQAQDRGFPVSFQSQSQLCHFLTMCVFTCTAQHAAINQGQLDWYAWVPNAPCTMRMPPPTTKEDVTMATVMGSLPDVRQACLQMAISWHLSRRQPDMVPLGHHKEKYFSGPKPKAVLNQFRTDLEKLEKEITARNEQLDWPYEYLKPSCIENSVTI
#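 Hydroperoxide formation by human 12-lipoxygenase from 40 uM arachidonic acid was followed colorimetrically via ferric-xylenol orange complex, using the 573/405 nm absorbance ratio. Enzyme concentration was 150 nM, with 30 min reaction at room temperature.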
# * marks the source's active call; other numbers are inactive results; u = inconclusive; x = no result shown; [ ] = another dose, or the depositor's remark. Unless noted, calls come from the whole dose curve; as a rule, active = well fitted curve in the direction sought with a large enough effect; inconclusive = small, poorly fitted or top-dose-only effect, or another doubt; inactive = no such curve, though single readings can be large; an effect the other way counts as inactive or inconclusive. Unless noted, % is set by controls: 0 for no effect and ±100 for the full control effect.
SMILES,PNC inhibitor,GLA inh pH 4.5,GLA spleen mod,HPGD inh,ALDH1A1 inh,12-hLO inh
COc1ccccc1-c1nnc(Nc2nc3c(OC)cccc3s2)o1,-86.6*,-16.2,-0.7%,u,u,-0.1%
CCCCn1c(SCC(=O)OCC)nc2c1c(=O)[nH]c(=O)n2C,-119.3*,-2.3,0.7%,u,12.6µM*,1.5%
COC(=O)c1sccc1NC(=O)CSc1ccccc1NS(=O)(=O)c1ccccc1Cl,-7.3,-3.3,-12.3%,-15.3%,7.08µM*,-1.9%
O=C(NNc1ccc(Cl)cc1)C1CCC1,x,-4.1,-15.2%,x,-2.0%,x
C[C@@H](O)C(N)C(=O)O (some centres undefined),x,x,0.5%,x,x,x
COC(=O)/C=C/c1cnc2ccccc2c1,x,-9.9,-4.4%,x,-15.4%,x
CCOc1ccc(C2C(C(=O)c3cccs3)=C(O)C(=O)N2Cc2cccnc2)cc1OC (centres undefined),x,4.0,-12.7%,x,u,x
Cc1cccc(N2C(=O)/C(=C/c3cccnc3)SC2=S)c1,x,-3.0,-5.4%,x,x,x
Nc1nc2c(nc(Br)n2C2O[C@H]3COP(=O)(O)O[C@@H]3C2O)c(=O)[nH]1 (some centres undefined),x,-4.1,11.9%,-6.5%,-6.7%,x
O=C1COc2ccc(C(=O)COC(=O)c3cnc(Cl)c(Cl)c3)cc2N1,x,5.4,9.5%,x,1.26µM*,x
COc1ccccc1/C=C/C=N\N1CCN(Cc2ccccc2Cl)CC1,11.1,6.6,-3.8%,-9.1%,20µM*,-9.4%
CSCCNC(=O)c1ccc(C(C)(C)C)cc1,-22.3,1.1,5.7%,14.1µM*,-8.6%,-1.7%
O=C(NC1CCCCC1)C(c1cc2c(cc1[N+](=O)[O-])OCO2)N1CCCCC1 (centres undefined),36.5,4.8,-3.4%,u,28.2µM*,-5.5%
CCOC(=O)c1sc2nc(SCC#N)n(CCCN3CCCC3=O)c(=O)c2c1C,u,3.4,-5.7%,u,0.794µM*,1.1%
Cc1nc2ccccc2c2oc(C(=O)N3CCc4ccccc4C3)cc12,7.1,0.8,12.6%,-9.7%,25.1µM*,-4.2%
CCOc1ccc2nc(NC(=O)COC)sc2c1,-22.1,4.5,3.0%,0.3%,11.0%,-4.7%
CCOC(=O)N1N=C(c2ccccc2)CC1(O)C(F)(F)F (centres undefined),27.9,-0.9,12.2%,-2.8%,1.9%,2.6%
O=C1c2sc3nc4ccccc4n3c2C(=O)N1c1ccccc1Cl,20.0,-1.9,8.0%,14.1µM*,15.8µM*,-11.9%
CC1=CC(C)(C)NC(=S)N1c1cccc2cc(S(=O)(=O)O)ccc12,x,-1.4,5.8%,x,28.2µM*,x
Cc1nnc(SCC(=O)NCCN2C(=O)CSC2=O)n1-c1ccccc1,x,-0.2,-4.9%,x,-7.0%,x
CCCCOc1ccc(C(O)(CCC)CCN2CCOCC2)cc1 (centres undefined),4.1,-5.9,2.4%,-0.2%,5.62µM*,1.5%
O=C(O)c1ccc(N2C(=O)CC(N3CCC(c4nc5ccccc5[nH]4)CC3)C2=O)cc1 (centres undefined),x,-13.1,5.2%,x,31.6µM*,x
Cc1ccccc1NC(=O)C1CC(=O)N(c2ccc3c4c(cccc24)CC3)C1 (centres undefined),-1.4,9.5,-2.2%,-7.8%,u,0.3%
N[C@@H](Cn1cc(I)c(=O)n(Cc2ccc(C(=O)O)cc2)c1=O)C(=O)O,x,-4.0,1.8%,0.3%,0.0%,-4.1%
Cc1cccc(C)c1-n1c(C)cc(/C=N/NC(=O)c2ccncc2)c1C,u,3.2,2.8%,-10.1%,28.2µM*,-1.2%
SMILES,PNC inhibitor,GLA inh pH 4.5,GLA spleen mod,HPGD inh,ALDH1A1 inh,12-hLO inh
CCCCc1cc2c(cn1)=C(OC(=O)c1ccco1)C(C)(OC(=O)CC)C(=O)C=2 (centres undefined),x,7.7,-0.4%[17.5 µM],-13.3%,2µM*,-1.6%[11.4 µM]
CCOC(=O)Nc1ccc(C(=O)NCC2CCCO2)cc1 (centres undefined),-1.5,1.3,2.9%,15.8µM*,0.0%,-4.9%
C[C@@]12C[C@H](O)C3[C@H](CCC4=CC(=O)CC[C@]43C)[C@H]1CC[C@@H]2c1csc(N)n1 (some centres undefined),x,x,x,-3.2%,2µM*,x
O=C(NNc1ccc([N+](=O)[O-])cc1)C1CC2CCCC(C1)C2=O (centres undefined),-108.8*,-23.9,-8.7%,-16.8%,-8.2%,-5.7%
CCN=c1sc(C(=O)NCCc2ccccc2)cc(=O)n1CC,21.8,-1.9,5.6%,-11.6%,6.31µM*,-14.6%
CC(C)=NOC[C@@H](O)COCc1ccco1,x,x,-1.7%[17.5 µM],x,-4.8%[13.5 µM],x
COc1ccc(CC(=O)OCc2nnc(-c3ccccc3)o2)cc1,x,2.2[21.1 µM],2.8%,x,4.9%,x
OCCC1CN(Cc2nc3ccccc3[nH]2)CCN1C1CCCC1 (centres undefined),x,-2.2,2.0%,x,3.1%,x
CCOc1ccc(C(C)=O)cc1CSc1nc(C)cc(C)n1,x,-5.4,-6.7%,x,3.98µM*,x
Cn1c(=O)c2c(ncn2Cc2ccccc2)n(C)c1=O,10.1,x,-19.4%,-3.7%,3.4%,4.0%
O=C(NCc1ccc2c(c1)OCO2)c1cccc(C(=O)NCc2ccc3c(c2)OCO3)c1,7.8,2.9,-4.3%,-14.9%,-7.6%,-22.0%
S=C(NC1CC1)N1CCN(c2ccc(Cl)cc2)CC1,x,-9.4,-6.7%,x,-10.4%,x
COc1cccc(C2C3CN(C)CC=C3C(C#N)=C(N)C2(C#N)C#N)c1OC (centres undefined),u,13.2,14.9%,u,u,-0.1%
O=C(CSc1nc2ccccc2s1)c1cc2ccccc2o1,11.9,8.5,0.0%,22.4µM*,u,-10.3%
CS(=O)(=O)N1CCC2(CCCN(C(=O)Nc3cccc(C#N)c3)C2)CC1,x,x,-2.9%,-2.0%,12.8%,1.7%
CCSc1nnc(NC(=O)c2cccnc2Cl)s1,-14.1,-9.7,-3.7%,-9.6%,25.1µM*,1.8%
c1ncc(CCCC2CCNCC2)[nH]1,x,x,0.7%,x,x,x
O=C1c2ccccc2C(O)(O)[C@@]1(O)[C@]1(O)C(=O)c2ccccc2C1(O)O,x,x,x,0.7%,0.251µM*,-7.0%[11.4 µM]
CCOC(=O)c1c(NC(=O)CCN2C(=O)c3ccccc3C2=O)sc(C(=O)OC(C)C)c1C,6.5,-11.5,-12.8%,-24.8%,9.8%,7.9%
